Calls of active or inactive are those of the source. Rule for the calls: active = hit-call score of the fitted dose curve at least 0.9, where 1 is the maximum; inactive = score below 0.9.
Experiment: ATG_GLI_CIS: Attagene CIS-FACTORIAL HepG2 Assay for human Zinc Finger Protein GLI1 (AID 2282945)
Conditions: HepG2, Attagene cis-factorial reporter mRNA, GLI element; actives raise or lower the signal
In short: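 HepG2 cells transiently transfected with cis-promoter multiplexed reporter units report endogenous transcription factor activity. After 24 h chemical exposure, reporter mRNA was quantified by RT-PCR, 6-FAM labelling, HpaI digestion and capillary electrophoresis, with bidirectional fitting against DMSO.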

SMILES	outcome
C=C(C)C(=O)OCCC(F)(F)C(F)(F)C(F)(F)C(F)(F)C(F)(C(F)(F)F)C(F)(F)F	inactive
CCCCCCCCCCCCCCCC[N+](C)(C)Cc1ccccc1	inactive
CC(C)(C)C(=O)CC(=O)C(F)(F)C(F)(F)C(F)(F)F	inactive
C(=C(c1ccccc1)c1ccccc1)c1ccccc1	inactive
CCCCNc1ccccc1	inactive
O=C(O)C(F)(F)C(F)(F)C(F)(F)F	inactive
FC(F)(F)C(F)(F)C(F)(F)N(C(F)(F)C(F)(F)C(F)(F)F)C(F)(F)C(F)(F)C(F)(F)F	inactive
O=S(=O)(OCC(F)F)C(F)(F)F	inactive
COC(OC(C)=O)c1ccccc1 (centres undefined)	inactive
FC(F)(Br)C(F)(F)C(F)(F)C(F)(F)C(F)(F)C(F)(F)Br	inactive
O=C(O)C(F)(OC(F)(F)C(F)(OC(F)(F)C(F)(F)C(F)(F)F)C(F)(F)F)C(F)(F)F (centres undefined)	inactive
O=C(O)C(F)(F)C(F)(F)C(F)(F)C(F)(F)C(F)(F)C(F)(F)C(F)(F)C(F)(F)C(F)(F)C(F)(F)C(F)(F)C(F)(F)C(F)(F)F	inactive
O=C(O)C(F)(F)C(F)(F)C(F)(F)C(F)(F)C(F)(F)C(F)(F)C(F)(F)C(F)(F)C(F)(F)C(F)F	inactive
O=C(O)C(F)(F)C(F)(F)C(F)F	inactive
CCCCCCOC(=O)c1ccccc1O	inactive
NC(=O)C(F)(F)C(F)(F)C(F)(F)C(F)(F)F	inactive
FC(F)(F)C(F)(F)C(F)(F)C(F)(F)C(F)(F)C(F)(F)CC1CO1 (centres undefined)	inactive

SMILES	outcome
FC1CC(F)(F)C(F)(F)C1(F)F (centres undefined)	inactive
CCCCOc1ccc(N)cc1	inactive
O=C(O)C(F)(F)C(F)(F)C(F)(F)C(F)(F)C(F)(F)C(F)(F)C(F)(F)C(F)(F)Cl	inactive
CC(Cc1ccc(O)c(O)c1)C(C)Cc1ccc(O)c(O)c1 (centres undefined)	inactive
FC(F)(F)C(F)(F)C(F)(F)C(F)(F)C(F)(F)C(F)(F)C(F)(F)I	inactive
CCCCOCCOCCOC(=O)CCCCC(=O)OCCOCCOCCCC	inactive
OCCCC(F)(F)C(F)(F)C(F)(F)C(F)(F)C(F)(F)C(F)(F)C(F)(F)F	inactive
CNC(=S)NC	inactive
[Co]	inactive
C=CC(F)(F)C(F)(F)C(F)(F)C(F)(F)C(F)(F)C(F)(F)C(F)(F)C(F)(F)C=C	inactive
CCC(=O)OCCc1ccccc1	inactive
CC/C=C\CCOC(=O)c1ccccc1	inactive
O=C(C=Cc1ccccc1)OCC=Cc1ccccc1	inactive
CCCCCCCOC(=O)c1ccccc1C(=O)OCCCCCCC	inactive
OCCCC(F)(F)C(F)(F)C(F)(F)F	inactive
CCCCCCC(C)OC(=O)CCCCC(=O)OC(C)CCCCCC (centres undefined)	inactive
OCC(F)(F)C(F)(F)C(F)(F)F	inactive

— PubChem BioAssay (EPA / NIEHS)
